Data: PubChem BioAssay (NCI)
About 79,000 compounds went through this panel and 15% of them were active in at least one assay; those are over-represented in the sample as a whole. The source made the active and inactive calls. Rule as the data show it: active = growth inhibition above about 70%; inactive = the rest.

Assays:
[1] = NCI Yeast Anticancer Drug Screen. Data for the wt1 strain (AID 149);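 also: 0% = growth of vehicle-treated wt1 cultures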; conditions: S. cerevisiae wt1 strain (SPY 50644) growth inhibition, stronger effect = higher value
Procedure, shortened: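 The wt1 strain was treated with compounds, and growth was compared with vehicle-treated cultures to give inhibition.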

[2] = NCI Yeast Anticancer Drug Screen. Data for the rad50EPP+ strain (AID 151);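 also: 0% = growth of vehicle-treated control cultures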; conditions: S. cerevisiae rad50 mutant strain, stronger effect = higher value
Procedure, shortened: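 Measured: growth inhibition of rad50EPP+ yeast. Reference: vehicle-treated controls. Screen uses strains with defined genetic alterations in DNA damage repair or cell cycle control.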

[3] = NCI Yeast Anticancer Drug Screen. Data for the mgt1 strain (AID 153); conditions: S. cerevisiae mgt1 mutant growth inhibition, stronger effect = higher value
Procedure, shortened: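 Compounds were applied to mgt1 mutant yeast, and growth was then compared against vehicle-treated control cultures to give percent inhibition.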

[4] = NCI Yeast Anticancer Drug Screen. Data for the rad50 strain (AID 155);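 also: 0% = growth of vehicle-only cultures of the same strain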; conditions: S. cerevisiae rad50 strain growth inhibition, stronger effect = higher value
Procedure, shortened: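 Cells are treated with compound, grown, and their growth is then scored against vehicle-only cultures of the same repair-deficient yeast strain.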

[5] = NCI Yeast Anticancer Drug Screen. Data for the mec2-1 strain (AID 157); conditions: S. cerevisiae mec2-1 strain, stronger effect = higher value
Procedure, shortened: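 Compounds were applied to mec2-1 yeast cells. Their growth was then compared with that of vehicle-treated cultures to give growth inhibition.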

[6] = NCI Yeast Anticancer Drug Screen. Data for the rad14 strain (AID 159);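 also: 0% = growth of vehicle-treated control cultures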; conditions: S. cerevisiae rad14 strain growth inhibition, stronger effect = higher value
Procedure, shortened: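 Readout: yeast growth inhibition, referenced to vehicle-only cultures. Strain bears a defined alteration in DNA damage repair.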

[7] = NCI Yeast Anticancer Drug Screen. Data for the sgs1 mgt1 strain (AID 161);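 also: 0% = growth of cultures given vehicle only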; conditions: S. cerevisiae sgs1 mgt1 strain, stronger effect = higher value
Procedure, shortened: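 Yeast cells carrying a defined DNA-repair defect were exposed to test compounds. Growth inhibition was measured relative to vehicle-treated controls.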

[8] = NCI Yeast Anticancer Drug Screen. Data for the CLN2oe strain (AID 163);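 also: 0% = growth of vehicle-only control cultures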; conditions: S. cerevisiae CLN2oe strain, stronger effect = higher value
Procedure, shortened: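 Cells of an engineered yeast line with disturbed cell-cycle regulation are treated with compound. Inhibition of growth is then calculated relative to the vehicle-treated reference.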

[9] = NCI Yeast Anticancer Drug Screen. Data for the cln2 rad14 strain (AID 165);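 also: 0% = growth equal to vehicle treated cultures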; conditions: S. cerevisiae cln2 rad14 strain, stronger effect = higher value
Procedure, shortened: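 Strain: cln2 rad14 yeast, altered in cell cycle control and DNA damage repair. Read-out: growth inhibition vs vehicle.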

[10] = NCI Yeast Anticancer Drug Screen. Data for the bub3 strain (AID 167); conditions: S. cerevisiae bub3 mutant strain, stronger effect = higher value
Procedure, shortened: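 Part of a panel of yeast mutants defective in DNA damage repair or cell cycle regulation. Each strain is grown with compound, and inhibition is calculated relative to solvent-treated cultures.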

[11] = NCI Yeast Anticancer Drug Screen. Data for the wt2 strain (AID 169);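 also: 0% = growth of vehicle-treated yeast cultures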; conditions: S. cerevisiae wt2 strain growth inhibition, stronger effect = higher value
Procedure, shortened: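 Growth of compound-treated yeast is measured and expressed as inhibition relative to vehicle-only controls.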

[12] = NCI Yeast Anticancer Drug Screen. Data for the mlh1 strain (AID 171);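 also: 0% = growth of vehicle-treated control cultures of the same strain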; conditions: S. cerevisiae mlh1 strain growth inhibition, stronger effect = higher value
Procedure, shortened: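 Test agents were incubated with yeast bearing a defined DNA damage repair or cell cycle control alteration; values are growth inhibition normalised to vehicle-treated cultures.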

[13] = NCI Yeast Anticancer Drug Screen. Data for the sgs1 strain (AID 173);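 also: 0% = growth of vehicle-only control cultures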; conditions: S. cerevisiae sgs1 mutant, stronger effect = higher value
Procedure, shortened: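 Strain with an altered DNA repair or cell cycle pathway exposed to compound. Growth then measured. Value = inhibition versus vehicle control.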

[14] = NCI Yeast Anticancer Drug Screen. Data for the mlh1 rad18 strain (AID 175); conditions: S. cerevisiae mlh1 rad18 strain growth inhibition, stronger effect = higher value
Procedure, shortened: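 A repair-deficient yeast strain is exposed to test compound, and growth is scored relative to vehicle-treated controls.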

[15] = NCI Yeast Anticancer Drug Screen. Data for the rad18 strain (AID 177); conditions: S. cerevisiae rad18 mutant growth inhibition, stronger effect = higher value
Procedure, shortened: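 DNA-repair-defective yeast; compound treatment; growth inhibition scored against vehicle.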

[16] = at 5.0 µM (retest, dose inferred, filed as 0.5)
[17] = at 50.0 µM (retest, dose inferred, filed as 5.0)

Measured: growth inhibition

O=CC(=C(I)I)c1ccccc1
inactive: [1]; at 1.2 µM 15% | [1]; at 3.7 µM 41% | [3]; at 1.2 µM 17% | [3]; at 3.7 µM 50% | [5]; at 1.2 µM 28% | [5]; at 3.7 µM 67% | [5]; [16] 33% | [6]; at 1.2 µM 20% | [6]; at 3.7 µM 38% | [7]; [16] 43% | [8]; at 1.2 µM -1% | [8]; at 3.7 µM -3% | [8]; at 11.0 µM 23% | [9]; [16] 2% | [10]; at 1.2 µM -6% | [10]; at 3.7 µM -4% | [10]; [16] -17% | [10]; at 11.0 µM 27% | [11]; at 1.2 µM 4% | [11]; at 3.7 µM 5% | [11]; at 11.0 µM 38% | [12]; at 1.2 µM 13% | [12]; at 3.7 µM 32% | [13]; at 1.2 µM 56% | [14]; [16] 18% | [15]; at 1.2 µM 50%
active: [1]; at 11.0 µM 88% | [1]; at 33.0 µM 99% | [1]; at 100.0 µM 90% | [2]; at 1.2 µM 91% | [2]; at 3.7 µM 96% | [2]; at 11.0 µM 97% | [2]; at 33.0 µM 98% | [2]; at 100.0 µM 99% | [3]; at 11.0 µM 98% | [3]; at 33.0 µM 99% | [3]; at 100.0 µM 93% | [4]; at 1.2 µM 93% | [4]; at 3.7 µM 95% | [4]; [16] 97% | [4]; at 11.0 µM 97% | [4]; at 33.0 µM 99% | [4]; [17] 100% | [4]; at 50.0 µM 85.7% | [4]; at 100.0 µM 97% | [5]; at 11.0 µM 99% | [5]; at 33.0 µM 99% | [5]; [17] 99% | [5]; at 50.0 µM 88.9% | [5]; at 100.0 µM 97% | [6]; at 11.0 µM 73% | [6]; at 33.0 µM 99% | [6]; at 100.0 µM 86% | [7]; [17] 99% | [7]; at 50.0 µM 90.8% | [8]; at 33.0 µM 98% | [8]; at 100.0 µM 98% | [9]; [17] 100% | [9]; at 50.0 µM 91.5% | [10]; at 33.0 µM 99% | [10]; [17] 100% | [10]; at 50.0 µM 92.2% | [10]; at 100.0 µM 99% | [11]; at 33.0 µM 99% | [11]; at 100.0 µM 99% | [12]; at 11.0 µM 81% | [12]; at 33.0 µM 97% | [12]; at 100.0 µM 85% | [13]; at 3.7 µM 79% | [13]; at 11.0 µM 99% | [13]; at 33.0 µM 99% | [13]; at 100.0 µM 99% | [14]; [17] 100% | [14]; at 50.0 µM 93.1% | [15]; at 3.7 µM 72% | [15]; at 11.0 µM 96% | [15]; at 33.0 µM 98% | [15]; at 100.0 µM 95%

O=C1c2ccccc2C2CCC1c1ccccc12 (stereo unspecified)
inactive: [1]; at 1.2 µM -12% | [1]; at 3.7 µM -14% | [1]; at 11.0 µM -13% | [1]; at 33.0 µM -6% | [2]; at 1.2 µM 1% | [2]; at 3.7 µM -4% | [2]; at 11.0 µM -2% | [2]; at 33.0 µM 50% | [2]; at 100.0 µM 68% | [3]; at 1.2 µM -12% | [3]; at 3.7 µM 6% | [3]; at 11.0 µM 5% | [3]; at 33.0 µM 17% | [4]; at 1.2 µM -19% | [4]; at 3.7 µM -5% | [4]; [16] 0% | [4]; at 11.0 µM 3% | [4]; at 33.0 µM 20% | [4]; [17] -29% | [4]; at 50.0 µM 62.9% | [5]; at 1.2 µM -24% | [5]; at 3.7 µM -14% | [5]; [16] -6% | [5]; at 11.0 µM 3% | [5]; at 33.0 µM 12% | [5]; [17] -19% | [5]; at 50.0 µM -6.1% | [6]; at 1.2 µM -25% | [6]; at 3.7 µM -24% | [6]; at 11.0 µM -17% | [6]; at 33.0 µM -6% | [7]; [16] -15% | [7]; [17] -7% | [7]; at 50.0 µM 9.45% | [8]; at 1.2 µM 2% | [8]; at 3.7 µM -5% | [8]; at 11.0 µM 7% | [8]; at 33.0 µM 59% | [9]; [16] -19% | [9]; [17] 13% | [9]; at 50.0 µM 18.3% | [10]; at 1.2 µM -22% | [10]; at 3.7 µM -30% | [10]; [16] -32% | [10]; at 11.0 µM -33% | [10]; at 33.0 µM 33% | [10]; at 50.0 µM 7.05% | [11]; at 1.2 µM -1% | [11]; at 3.7 µM -11% | [11]; at 11.0 µM 4% | [11]; at 33.0 µM 0% | [12]; at 1.2 µM -3% | [12]; at 3.7 µM 6% | [12]; at 11.0 µM 14% | [12]; at 33.0 µM 28% | [13]; at 1.2 µM -12% | [13]; at 3.7 µM -18% | [13]; at 11.0 µM -18% | [13]; at 33.0 µM 18% | [14]; [16] -45% | [14]; [17] 26% | [14]; at 50.0 µM 10.6% | [15]; at 1.2 µM -40% | [15]; at 3.7 µM -30% | [15]; at 11.0 µM -38% | [15]; at 33.0 µM -26%
active: [1]; at 100.0 µM 97% | [3]; at 100.0 µM 97% | [4]; at 100.0 µM 94% | [5]; at 100.0 µM 98% | [6]; at 100.0 µM 97% | [8]; at 100.0 µM 98% | [10]; [17] 89% | [10]; at 100.0 µM 97% | [11]; at 100.0 µM 97% | [12]; at 100.0 µM 94% | [13]; at 100.0 µM 96% | [15]; at 100.0 µM 96%
